# HTR5A inv ag = HTR5A inverse agonists in luminescence cell assay, primary screen, counter-screen for OPRM1-OPRD1 heterodimer inverse agonist project, full-deck HTS; 5-hydroxytryptamine receptor 5A (Homo sapiens), P47898; HTR5A cell line, inverse agonism; inhibition, % at 9.3 µM; hit rate 0.083% among 340,000; AID 504634, 2011; in the data active means inhibition mostly above about 23%, no sharp cut-off; inactive means mostly below about 18%
# MOR-DOR ag = agonists of OPRM1-OPRD1 heterodimerization, primary screen, cell-based, luminescence | activation, % at 9.3 µM | AID 504326, 2011 | hit rate 0.3% among 340,000 | cells; in the data active means activation above about 18%
# Target sequence (P35372 whole entry, looked up): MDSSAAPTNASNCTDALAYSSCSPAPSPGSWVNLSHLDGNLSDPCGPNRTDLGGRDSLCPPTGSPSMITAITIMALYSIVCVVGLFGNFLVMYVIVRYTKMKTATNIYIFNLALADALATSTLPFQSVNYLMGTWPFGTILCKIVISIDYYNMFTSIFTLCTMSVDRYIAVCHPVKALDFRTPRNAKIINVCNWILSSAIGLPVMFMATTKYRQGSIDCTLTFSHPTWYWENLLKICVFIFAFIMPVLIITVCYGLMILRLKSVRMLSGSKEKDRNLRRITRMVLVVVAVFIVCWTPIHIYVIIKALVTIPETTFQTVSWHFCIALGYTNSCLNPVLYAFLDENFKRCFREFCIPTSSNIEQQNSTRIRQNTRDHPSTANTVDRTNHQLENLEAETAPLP
# Target sequence (P41143 whole entry, looked up): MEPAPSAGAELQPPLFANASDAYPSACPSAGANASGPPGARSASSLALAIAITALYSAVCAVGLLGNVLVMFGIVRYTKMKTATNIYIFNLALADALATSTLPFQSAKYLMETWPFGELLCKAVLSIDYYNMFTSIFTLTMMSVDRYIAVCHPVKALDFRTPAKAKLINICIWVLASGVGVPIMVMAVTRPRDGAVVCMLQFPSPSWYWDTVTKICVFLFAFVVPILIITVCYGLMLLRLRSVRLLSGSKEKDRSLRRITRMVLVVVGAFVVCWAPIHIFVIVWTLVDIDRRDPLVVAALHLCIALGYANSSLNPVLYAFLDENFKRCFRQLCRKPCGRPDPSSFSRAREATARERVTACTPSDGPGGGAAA
# MOR-DOR inv ag = inverse agonists of MOR-DOR heterodimerization, primary screen, cell-based, luminescence; cell-based MOR-DOR heterodimer luminescence, inverse agonism; AID 504357, 2011; inhibition, % at 9.3 µM; hit rate 0.21% among 340,000; Mu-type opioid receptor (Homo sapiens) + Delta-type opioid receptor (Homo sapiens), …; in the data active means inhibition above about 22%, passing the limit was not always enough
# HTR5A ag = HTR5A agonists in luminescence cell assay, primary screen, counter-screen for OPRM1-OPRD1 heterodimer agonist project, full-deck HTS; 5-hydroxytryptamine receptor 5A (Homo sapiens), P47898; cell-based; activation, % at 9.3 µM; hit rate 0.61% among 340,000; in the data active means activation mostly above about 9.5%, no sharp cut-off; inactive means mostly below about 7.6%
# A number is an active result; – = inactive. Only some compounds are listed: those with a hit (about 1.1% of all), similar ones and a draw of the others.
SMILES,HTR5A inv ag,MOR-DOR ag,MOR-DOR inv ag,HTR5A ag
Cc1ccc(NC(=O)COC(=O)C2CC2(Cl)Cl)cc1C (stereo unspecified),–,–,–,9.0
C#CC(=O)N(c1ccc(OC)cc1OC)C(C(=O)NC1CCCC1)c1cccs1 (stereo unspecified),–,52,–,43
Cn1c(=O)[nH]c(=O)c2[nH]c(CO)nc21,–,–,–,–
COc1ccc(C(=O)CC(=O)c2ccc(C(C)(C)C)cc2)cc1,–,–,–,–
COc1ccc(N(C(=O)c2snc(C(N)=O)c2N)C(C(=O)NC2CCCC2)c2cccs2)cc1OC (stereo unspecified),–,–,–,–
CCCCOc1ccc(C2/C(=C(/O)c3ccc4c(c3)CC(C)O4)C(=O)C(=O)N2CCCN2CCOCC2)cc1OC (stereo unspecified),–,–,–,–
CCOC(=O)C1=C(C)N(C)C(=S)NC1c1cccc(Cl)c1Cl (stereo unspecified),–,–,–,10.2
COC(=O)c1ccc(NC(=S)N2CCN(C)CC2)cc1,–,–,–,13.0
O=C(Nc1ncn[nH]1)C(F)(F)C(F)F,–,–,–,–
CCCn1ncc(CN2CCC(Cc3cccc(F)c3)(C(=O)OCC)CC2)c1C,–,–,–,–
CCOc1ccc(C(=O)Nc2cccc([N+](=O)[O-])c2)cc1Br,–,–,–,9.2
O=C(COC(=O)c1cccnc1Cl)Nc1cccc(S(=O)(=O)N2CCOCC2)c1,–,–,–,12
O=C(N/N=C/c1c[nH]c2ccccc12)c1cc(-c2ccc(-c3ccccc3)cc2)n[nH]1,–,–,–,12
C=C(C)COc1ccc(C2NC(=O)c3ccccc3O2)cc1OCC (stereo unspecified),–,–,–,–
COc1ccc(S(=O)(=O)N2CCCCC2)cc1NC(=O)CNc1ccccc1C(C)=O,–,–,–,–
CC(C)N(CC(=O)Nc1ccc(Cl)cc1C(F)(F)F)C(=O)CCl,–,–,–,11.8
CCCC(=O)N1CCN(Cc2ccc3c(c2)OCO3)CC1,–,–,–,–
O=C(NCCS(=O)(=O)N1CCCCCC1)c1ccccc1,–,–,–,–
COc1ccc(NC(=O)Nc2cccc3c2O[C@H](CN(C)S(=O)(=O)c2c(C)noc2C)[C@@H](C)CN([C@H](C)CO)C3=O)cc1,–,–,–,10
O=C(Cn1c(=O)n(CCC(=O)N2CCCCC2)c(=O)c2sccc21)NCc1ccccc1,–,–,–,12.6
O=C(CCNc1ccc(F)cc1)c1cc2ccccc2o1,–,–,–,–
O=C(CSc1nnnn1-c1cccc(F)c1)NC1CCCCC1,–,–,–,–
CCOC(=O)C1=C(CC)OC(N)=C(C#N)C1c1cccs1 (stereo unspecified),–,–,–,11
O=C(CCCCCn1c(=S)[nH]c2ccc(N3CCOCC3)cc2c1=O)NCc1ccccc1Cl,–,–,–,–
O=C1NC(c2ccccc2)=C(c2ccc3ccccc3n2)C(c2ccccc2)N1 (stereo unspecified),–,–,–,–
SMILES,HTR5A inv ag,MOR-DOR ag,MOR-DOR inv ag,HTR5A ag
Cn1cc(/C=N/NC(=O)c2ccccc2O)c2ccccc21,–,–,–,10
CCn1c(C)nc2cc(C(=O)N/N=C/c3ccc(O)c(O)c3O)ccc21,–,–,–,12.8
O=C(NC1CCCCCC1)c1cccs1,–,–,–,–
CN(C1CCS(=O)(=O)C1)S(=O)(=O)c1ccccc1[N+](=O)[O-] (stereo unspecified),–,–,–,11
CN1CCN(C(=O)c2cnn(-c3ccccc3)c2NC(=O)c2ccccc2Cl)CC1,–,–,–,–
COc1ccc(NC(=O)Nc2cccc3c2O[C@H](CN(C)S(=O)(=O)c2ccc(OC)cc2)[C@@H](C)CN([C@H](C)CO)C3=O)cc1,–,–,–,–
Cc1cc(CC(=O)O)n(C)c1C(=O)c1ccc(Cl)cc1,–,–,–,9.7
COc1cccc(/C=N/NC(=O)c2ccc(-n3cnnn3)cc2)c1,–,–,–,–
Cc1cc(N2CCOCC2)nc2ccc(NC(=S)N3CCCCC3C)cc12 (stereo unspecified),–,–,–,12.1
COc1ccc(NC(=O)COC(=O)C2CCN(S(=O)(=O)c3cccs3)CC2)cc1OC,–,–,–,–
COc1ccc(C(C(=O)NC2CCCCC2)N(C(=O)CCl)c2ccc(OC)cc2)cc1 (stereo unspecified),–,65,–,50
O=C1c2cccc3cccc(c23)C(=O)C1(O)O,–,–,46.3,–
COC(=O)c1ccc2c(c1)N(Cc1ccccc1F)C(=O)c1ccccc1S2=O (stereo unspecified),–,–,–,–
CC(=O)Nc1ccc(NC(=O)COC(=O)c2ccc([N+](=O)[O-])o2)cc1,–,–,–,13
c1ccc(-c2ccc(CN3C[C@@H]4C(c5ccccc5)C5(c6cccnc6)CC4(C5)[C@H]3c3ccccc3)cc2)cc1 (stereo partly specified),–,–,–,–
NC(=O)c1cc(Cc2ccccc2)sc1NC(=O)c1ccco1,–,–,–,–
COCc1cc(CNC(=O)C2CCC(=O)N(Cc3ccccc3OC)C2)[nH]n1 (stereo unspecified),–,–,–,–
CC(=O)c1cccc(N2C(=O)Nc3ccccc3N2O)c1,–,–,–,–
COc1ccc(-n2c(C)cc(/C=C3/SC(=S)N(C)C3=O)c2C)cc1,–,–,–,–
CN(C)C(CNC(=O)c1cccs1)c1cccnc1 (stereo unspecified),–,–,–,–
COc1cc(/C=N/N=C(N)N)ccc1OCc1ccc(Cl)cc1,–,–,–,10.5
CCOC1Cc2ccccc2N(C(N)=O)c2ccccc21 (stereo unspecified),–,–,–,–
CC1CCN(CCCNC(=O)C2CCN(S(=O)(=O)N3CCCCC3)CC2)CC1,–,–,–,–
O=C1C(=O)N(CCN2CCOCC2)C(c2ccccn2)/C1=C(/O)c1ccccc1 (stereo unspecified),–,–,–,12
CCOC(=O)c1cc(-c2ccccc2)n(CCC(=O)NC(C)CC)c1C (stereo unspecified),–,–,–,11
SMILES,HTR5A inv ag,MOR-DOR ag,MOR-DOR inv ag,HTR5A ag
Cc1nc2ccccc2c2oc(C(=O)Nc3ccc(C(C)C)cc3)cc12,–,–,–,14
Cc1cc(N2CCCC2)ccc1NC(=O)CN1C(=O)NC2(CCCCC2)C1=O,–,–,–,–
CC1(C)CC(N=c2cc(-c3ccccc3)oc3ccc(Cl)cc23)CC(C)(C)N1,–,–,–,13.5
O=C(Cc1ccc(Cl)cc1)OCC(=O)N1CCCCCC1,–,–,–,–
OC(CN1CCN(c2cccc(Cl)c2)CC1)c1ccccc1 (stereo unspecified),–,–,–,12.5
C=CCN1C(=O)/C(=N/n2cnnc2)c2ccccc21,–,–,46,–
Cc1cccc(NC(=O)CN2C(=O)N/C(=C/c3ccc(C)s3)C2=O)c1,–,23.4,–,12.0
Oc1ccccc1/C=N/NC(=S)NCCc1ccccc1,–,–,–,10.2

# Assay outcomes as filed in PubChem BioAssay.
